Compounds with a hit are over-represented: about 1.6% of the library has one in this group of screens.
KCNQ2 pot – enhances the rat KCNQ2 potassium channel. AID 2239. O88943. 310,000 tested, 0.54% active. CHO-K1 KCNQ2, FluxOR thallium flux fluorescence; active compounds read high. B-score at 10 µM;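 active means fluorescence ratio B-score at least 3 SD of library B-scores, with initial fluorescence B-score within 3 of them, cut at about 5.3 in these data; same plate scores as AID 2156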;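 further: B-score of peak minus minimum over baseline fluorescence ratio after K+ and Tl+ stimulus; positive B-score means potentiation of KCNQ2 with more thallium influx and brighter signal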
Target sequence (O88943 whole entry, looked up): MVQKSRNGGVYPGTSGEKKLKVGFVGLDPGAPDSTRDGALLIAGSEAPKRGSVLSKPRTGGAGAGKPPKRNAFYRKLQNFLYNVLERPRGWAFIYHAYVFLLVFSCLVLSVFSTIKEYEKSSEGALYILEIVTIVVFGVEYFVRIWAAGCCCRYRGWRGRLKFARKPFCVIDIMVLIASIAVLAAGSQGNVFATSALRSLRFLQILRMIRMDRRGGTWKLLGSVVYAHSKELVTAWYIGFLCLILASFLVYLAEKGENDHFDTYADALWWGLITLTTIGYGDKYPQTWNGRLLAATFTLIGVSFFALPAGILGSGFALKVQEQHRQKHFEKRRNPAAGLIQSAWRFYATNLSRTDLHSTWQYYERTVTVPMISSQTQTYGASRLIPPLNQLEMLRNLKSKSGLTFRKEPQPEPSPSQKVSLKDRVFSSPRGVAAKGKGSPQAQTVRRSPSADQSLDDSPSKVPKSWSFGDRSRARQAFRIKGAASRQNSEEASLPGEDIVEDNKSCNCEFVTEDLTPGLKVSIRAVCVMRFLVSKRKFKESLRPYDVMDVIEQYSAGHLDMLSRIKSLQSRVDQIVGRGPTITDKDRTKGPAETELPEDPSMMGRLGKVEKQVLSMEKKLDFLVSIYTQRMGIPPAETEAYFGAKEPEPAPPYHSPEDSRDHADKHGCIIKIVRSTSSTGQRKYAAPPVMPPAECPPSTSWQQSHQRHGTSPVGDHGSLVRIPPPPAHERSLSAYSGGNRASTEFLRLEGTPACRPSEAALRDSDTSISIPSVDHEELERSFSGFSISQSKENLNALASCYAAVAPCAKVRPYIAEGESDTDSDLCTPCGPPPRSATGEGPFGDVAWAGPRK
KCNQ2 block – blocks the rat KCNQ2 potassium channel | O88943 | CHO-K1 KCNQ2, FluxOR thallium flux, 20 min; active compounds read low | B-score at 10 µM | 310,000 tested, 1.1% active;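 active means fluorescence ratio B-score at most minus 3 library SDs, with starting brightness B-score within 2 library SDs, cut at about -5.5 in these data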
Numbers stand for hits; n = inactive; x = no result shown.

SMILES | KCNQ2 pot | KCNQ2 block
O=C(Nc1ccc(F)cc1)c1sc(Cl)nc1-c1ccccc1 | x | n
CC(=O)Nc1ccc(NCN2C(=O)C3C4CCC(C4)C3C2=O)cc1 (centres undefined) | n | n
COC(=O)c1cn(C(=O)c2ccccc2)c2ccccc12 | x | n
CCN(CC)S(=O)(=O)c1ccc(OC)c(NC(=O)c2ccc(OC)c([N+](=O)[O-])c2)c1 | x | n
CCOC(=O)CNC(=O)c1sc2nc(C)cc(C)c2c1N | x | n
COC(=O)CN1C(=O)Nc2ccc(Cl)cc2C1c1ccccc1 (centres undefined) | n | n
Cn1ncc(C#N)c1/N=C/N(Cc1ccccc1)Cc1ccccc1 | n | -5.71
CCOc1ccc(CN(CCC#N)C(=S)NC(=O)c2ccccc2)cc1 | n | n
Cc1oc(-c2ccc(Cl)cc2)nc1CN1CCC(C(=O)NCCCN2CCOCC2)CC1 | n | n
O=C(c1oc2ccccc2c1CSCc1ccccc1)N1CCN(c2ncccn2)CC1 | n | -6.2
CC(C)Cc1nnc(NC(=O)Cc2cccs2)s1 | n | n
O=C(c1cnn2c(C(F)(F)F)cc(-c3ccco3)nc12)N1CCc2ccccc2C1 | n | -7
CCOC(=O)CSC1=C(C#N)C(c2ccc(Cl)cc2)C(C(=O)OC)C(=O)N1 (centres undefined) | x | n
Cc1ccc(S(=O)(=O)Nc2ccc(Cl)cc2)cc1NC(=O)Cn1cnc2c1c(=O)n(C)c(=O)n2C | n | n
O=c1[nH]c(=O)n(CCOc2ccc(Cl)cc2)cc1Br | n | n
Cc1nc(Cl)c(C#N)cc1-c1ccccc1 | n | n
C=CCn1c(COc2ccccc2)nnc1SC(C)C(=O)N/N=C/c1cc(Cl)ccc1O (centres undefined) | n | -7.6
CN(CCOc1ccc(Br)cc1)CC(O)COc1ccc(C#N)cc1 (centres undefined) | x | n
Cc1ccccc1NC(=O)c1cccc(S(C)(=O)=O)c1 | n | n
CCCCOc1ccc(Cc2c(Cl)nc(SC)nc2N2CCOCC2)cc1 | x | n
CC1(C)COCN1C(=O)c1ccc(C#N)cc1 | x | n
CC(=O)Nc1ccc(C(=O)OCc2ccccc2Br)cc1 | x | n
Cc1cc(C)c2c(N)c(C(=O)N3CCc4ccccc4C3)sc2n1 | n | -7.69
Cc1noc(C)c1COc1ccccc1C(=O)N1CCN(S(=O)(=O)c2ccccc2C(F)(F)F)CC1 | n | n
O=C(Nc1ncc([N+](=O)[O-])s1)c1cccc([N+](=O)[O-])c1 | n | n
SMILES | KCNQ2 pot | KCNQ2 block
O=C(CN(c1cccc(Cl)c1)S(=O)(=O)c1ccc(Cl)cc1)N1CCc2ccccc2C1 | n | -6.5
CN(Cc1ccccc1)C(=O)COc1ccccc1Cl | x | n
Cn1nc(C(F)(F)F)c(/C=N/OC(=O)c2ccccc2)c1Sc1ccc(Cl)cc1 | n | -5.69
Cc1ccc(Nc2cc(C)nn2-c2nc(C)cc(C)n2)cc1 | n | n
O=C(CN1CCNC(=O)C1)NCCc1ccc(Cl)cc1Cl | n | n
CSC(=S)N/N=C/c1ccc(N(C)C)cc1 | n | n
N#Cc1nc(COc2ccc(F)cc2)oc1N1CCCC1 | x | n
OC(CNCC1CCCO1)Cn1c2ccc(Cl)cc2c2cc(Cl)ccc21 (centres undefined) | n | -7.6
COc1ccc(-c2c[n+]3c4n2CCCCC4=C(c2ccccc2)C3)cc1 | n | -6.15
O=C1CC(c2cccc(Cl)c2)CC(O)=C1C=NC1CCCC1 (centres undefined) | n | -6.76
c1ccc(CO/N=C(\c2ccc(C3CC3)nc2)C2CC2)cc1 | n | -7
NC(=O)COC(=O)c1sc2ccccc2c1Cl | n | n
O=C(CCc1nnc(-c2ccsc2)o1)NCc1ccccc1OC(F)(F)F | n | -6.34
Cc1nc(N2CCOCC2)c2cc(-c3ccccc3)sc2n1 | x | n
CCN(CCCNC(=O)CCCN1C(=O)COc2ccc(C)cc21)c1cccc(C)c1 | n | -6.31
Cc1ccc(C)c(NC(=S)N(Cc2ccco2)C(C)c2cccs2)c1 (centres undefined) | x | n
CCCCSCCCNC(=O)Nc1ccc(C)c(C)c1 | 8.69 | n
COc1ccccc1C1CN(c2ccc(F)cc2F)N=C1c1cccs1 (centres undefined) | n | -7.8
CC1(C)CN=C(N(Cc2ccccc2)C(=O)Nc2ccccc2)S1 | n | -6.36
O=C(CN1CCCCCC1)Nc1ccccc1[N+](=O)[O-] | x | n
c1ccc2cc(OCCOCCOc3ccc4ccccc4c3)ccc2c1 | x | n
CC(=O)c1c(C)[nH]c(C(=O)NNC(=O)COc2ccc(Cl)cc2C)c1C | n | -5.82
Cc1ccc(S(=O)(=O)Oc2ccccc2/C=N/NC(N)=S)cc1 | n | n
Cc1ccc(CC(=O)Nc2cc(C)ccn2)cc1 | x | n
N/C(Cc1ccc([N+](=O)[O-])cc1)=N\OC(=O)CC1CCCCC1 | 8 | n
CCCCCNC(=O)CCc1ccccc1 | n | n
S=C(Nc1ccccn1)Nc1ccccc1Cl | n | n
CCOC(=O)Cc1c(C)nc2cc(C)nn2c1C | n | n
O=C(O)C1Nc2c(C(F)(F)F)ccc(Cl)c2C2C=CCC12 (centres undefined) | n | n
